Sampled rows, rich in hits. Any-hit rate of the full collection: about 1.6%.
RAD54 branch = RAD54 (human) branch migration inhibition; Q92698; RAD54 Holliday junction branch migration, FAM/BHQ fluorescence; inhibition, % at 10.4 µM; hit rate 0.14% among 360,000;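 active = mean normalized replicate activity at least 40 and at least half of replicates scoring 40 or more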;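 also: inhibitors cause a drop in the FAM fluorescence signal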
ABCB6 inh 2 = human ABCB6 transporter inhibition; Q9NP58; K562-ABCB6 porphyrin accumulation, flow cytometry, 1 h; hits give low values; fluorescence ratio to DMSO, % at 10 µM; hit rate 0.19% among 360,000; AID 602162;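 active = fluorescence ratio to DMSO below 75%, the collection mean minus 3 SD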;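 also: signal is porphyrin accumulated inside mitochondria; lower ratio means ABCB6 inhibition with less porphyrin fluorescence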
Target sequence (Q9NP58 whole entry, looked up): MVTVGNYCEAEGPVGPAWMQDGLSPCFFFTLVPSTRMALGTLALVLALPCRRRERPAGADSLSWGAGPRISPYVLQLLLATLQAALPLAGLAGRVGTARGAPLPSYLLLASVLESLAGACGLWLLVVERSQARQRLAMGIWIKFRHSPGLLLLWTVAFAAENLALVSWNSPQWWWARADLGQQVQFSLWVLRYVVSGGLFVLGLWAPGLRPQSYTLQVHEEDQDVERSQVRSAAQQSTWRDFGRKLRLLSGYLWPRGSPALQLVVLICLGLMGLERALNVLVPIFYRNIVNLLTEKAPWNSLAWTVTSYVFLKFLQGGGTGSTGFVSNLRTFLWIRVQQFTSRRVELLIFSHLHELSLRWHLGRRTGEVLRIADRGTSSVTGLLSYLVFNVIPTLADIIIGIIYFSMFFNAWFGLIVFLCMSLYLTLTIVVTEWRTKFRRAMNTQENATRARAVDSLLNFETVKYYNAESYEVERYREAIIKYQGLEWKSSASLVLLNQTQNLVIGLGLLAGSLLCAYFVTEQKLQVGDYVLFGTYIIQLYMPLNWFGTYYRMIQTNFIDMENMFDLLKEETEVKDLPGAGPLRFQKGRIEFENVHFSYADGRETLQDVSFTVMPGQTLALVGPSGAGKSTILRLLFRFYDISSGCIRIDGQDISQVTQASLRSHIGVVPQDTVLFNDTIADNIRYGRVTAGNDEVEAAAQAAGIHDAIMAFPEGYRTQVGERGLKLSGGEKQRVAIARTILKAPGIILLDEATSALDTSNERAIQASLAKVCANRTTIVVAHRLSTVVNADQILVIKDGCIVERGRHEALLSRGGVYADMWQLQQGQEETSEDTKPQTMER
Glyco luc inh = blocks N-linked glycosylation in D54 reporter cells; D54 ERlucT glycosylation luciferase reporter, 24 h; percent of 100 nM tunicamycin response; reporter increase, % at 12.5 µM; hit rate 0.23% among 360,000; AID 588692;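 active = mean luciferase reporter signal, scaled so untreated is 0 and the glycosylation-blocking control 100, at or above a set limit in every replicate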;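 also: luciferase carries N-glycosylation sites so blocking glycosylation raises the light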
Myeloid diff 2 = compounds promoting myeloid differentiation; ER-HoxA9 myeloid progenitors, lysozyme-GFP differentiation, flow cytometry; calls only at 10 µM; AID 624256; hit rate 1% among 360,000;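 active = normalized GFP-positive differentiation at or above the plate's own cutoff, the solvent-only control mean plus 3 SD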;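 also: cells exposed to compound for four days before flow analysis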
Vif imaging = blocks HIV Vif function; HEK293T cells, Vif self-association by quenched fluorescence, imaging, 24 h; inhibition, % at 7.49 µM; hit rate 0.35% among 340,000; AID 602346; in the data active = inhibition above about 50%, passing the limit was not always enough
Myeloid diff CP1 = promotes myeloid progenitor differentiation; ER-HoxA9 myeloid progenitors, GFP/Mac1 double-positive flow; AID 651706; calls only; shares compounds with Myeloid diff 2; hit rate 2% among 2,300;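 active = share of green or green-and-red cells above 9 and 9% in run 1 or 4 and 3% in run 2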
GFP autofluor = compound fluorescence in myeloid differentiation counter-screen. shares compounds with Myeloid diff 2. ER-HoxA9 myeloid progenitors, no estrogen, GFP autofluorescence flow cytometry; vehicle wells 0%, positive control 100%. fluorescence response, % (test concentration not listed). hit rate 7.4% among 2,300. AID 651707;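 active = over 5% cells positive for green fluorescent reporter, or over 2% positive for both it and APC stain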
Calls only.

Screening C[C@H]1CN([C@@H](C)CO)C(=O)c2cc(NC(=O)Nc3ccccc3)ccc2O[C@@H]1CN(C)Cc1ccc(Oc2ccccc2)cc1 returned RAD54 branch inactive.
Cc1cc2cc(CN(CC3CCCO3)C(=S)Nc3ccccc3)c(=O)[nH]c2cc1C (stereo unspecified) was read as ABCB6 inh 2 inactive, Glyco luc inh inactive, Myeloid diff 2 active, Vif imaging inactive, Myeloid diff CP1 inactive and GFP autofluor inactive.
COc1cc2c(cc1OC)-c1cc3ccc4c(c3c[n+]1CC2)OCO4 was read as RAD54 branch inactive, ABCB6 inh 2 inactive, Glyco luc inh inactive, Myeloid diff 2 active, Vif imaging inactive, Myeloid diff CP1 active and GFP autofluor inactive.
`COc1cc2c(cc1OC)C1Cc3ccc(OC)c(OC)c3CN1CC2` (stereo unspecified) gave RAD54 branch inactive, ABCB6 inh 2 inactive, Glyco luc inh inactive, Myeloid diff 2 inactive and Vif imaging inactive.
CCC(=O)Nc1ccc(C2C(=O)c3ccccc3C2=O)cc1 was read as RAD54 branch inactive, ABCB6 inh 2 inactive, Glyco luc inh inactive, Myeloid diff 2 inactive and Vif imaging inactive.
`CCCCN(C)C(=S)Nc1ccc2nc(N3CCN(CC)CC3)cc(C)c2c1` gave ABCB6 inh 2 inactive, Glyco luc inh inactive, Myeloid diff 2 inactive and Vif imaging inactive.
Screening CCN(CC)C(=O)c1sc2nc(-c3cccs3)cc(-c3ccc(Cl)cc3)c2c1N returned RAD54 branch inactive, ABCB6 inh 2 inactive, Glyco luc inh inactive, Myeloid diff 2 inactive and Vif imaging inconclusive.
Screening CC[C@@]1(C(=O)OC)N[C@H](CN(C)S(=O)(=O)c2ccc(-c3ccccc3)cc2)[C@@H]2C(=O)N(C)C(=O)[C@@H]21 returned RAD54 branch inactive, ABCB6 inh 2 inactive, Glyco luc inh inactive, Myeloid diff 2 inactive, Vif imaging inactive, Myeloid diff CP1 inactive and GFP autofluor inactive.
Screening NC(=O)Nc1ccc(C(=O)OCC(=O)Nc2sccc2C(N)=O)cc1 returned RAD54 branch inactive, ABCB6 inh 2 inactive, Glyco luc inh inactive, Myeloid diff 2 inactive and Vif imaging inactive.
COCC#Cc1ccc2c(c1)O[C@@H](CN(C)S(=O)(=O)c1ccc(C)cc1)[C@H](C)CN([C@H](C)CO)S2(=O)=O was read as RAD54 branch inactive.
`CC(C)NC(=O)Nc1ccc2c(c1)C(=O)N([C@@H](C)CO)C[C@H](C)[C@@H](CN(C)Cc1ccc(Oc3ccccc3)cc1)O2` gave RAD54 branch inactive.
`Cc1ccc(S(=O)(=O)Nc2ccc3c(c2)C(=O)N(C)[C@H]2CC[C@@H](CC(=O)O)O[C@@H]2CO3)cc1` gave RAD54 branch inactive.
For Cc1ccc2nc(N/N=C\c3ccc([N+](=O)[O-])o3)nc(-c3ccccc3)c2c1 the results were RAD54 branch inactive, ABCB6 inh 2 inactive, Glyco luc inh inactive, Myeloid diff 2 inactive and Vif imaging inactive.
Screening COc1ccc(S(=O)(=O)NC(=O)C2(C)CCN2C(=O)Cc2ccc(-c3ccccc3)cc2)cc1 (stereo unspecified) returned RAD54 branch inactive, ABCB6 inh 2 inactive, Glyco luc inh inactive, Myeloid diff 2 inconclusive and Vif imaging inactive.
O=C(O)CCCCCN1C(=O)/C(=C\c2ccncc2)SC1=S was read as ABCB6 inh 2 inactive, Glyco luc inh inactive, Myeloid diff 2 active, Vif imaging inactive, Myeloid diff CP1 inactive and GFP autofluor inactive.
For C[C@@H]1CCCCO[C@@H](CN(C)Cc2ccncc2)[C@@H](C)CN([C@@H](C)CO)C(=O)c2cc(NC(=O)Nc3ccccc3)ccc2O1 the results were RAD54 branch inactive.
Screening O=C(NC1CC2CCC1C2)c1ccco1 (stereo unspecified) returned RAD54 branch inactive, ABCB6 inh 2 inactive, Glyco luc inh inactive, Myeloid diff 2 inactive, Vif imaging inactive, Myeloid diff CP1 inactive and GFP autofluor inactive.
For C/C(=N\NC(=O)c1ccc2c(c1)OCO2)c1ccc(NC(=O)CCCC(=O)O)cc1 the results were RAD54 branch inactive, ABCB6 inh 2 inactive, Glyco luc inh inactive, Myeloid diff 2 inactive, Vif imaging inactive, Myeloid diff CP1 inactive and GFP autofluor inactive.
For CCCCOc1ccc(/C(O)=C2/C(=O)C(=O)N(CCCOC)C2c2ccncc2)cc1 (stereo unspecified) the results were ABCB6 inh 2 inactive, Glyco luc inh inactive, Myeloid diff 2 inactive and Vif imaging inactive.
CC(C)NC(=O)N[C@H]1C=C[C@@H](CC(=O)NCCCN(C)C)O[C@H]1CO was read as RAD54 branch inactive.
CCCCn1nnc(NC(=O)C(c2ccccc2)c2ccccc2)n1 was read as ABCB6 inh 2 inactive, Glyco luc inh inactive, Myeloid diff 2 inactive and Vif imaging inactive.
Cc1ccc(S(=O)(=O)CCC(=O)Nc2nc(-c3ccccn3)cs2)cc1 was read as RAD54 branch inactive, ABCB6 inh 2 inactive, Glyco luc inh inactive, Myeloid diff 2 active, Vif imaging inactive, Myeloid diff CP1 inactive and GFP autofluor inactive.
`CCC(=O)Nc1cccc(NC(=O)CSc2nnc(C3CC3)n2C)c1` gave RAD54 branch inactive, ABCB6 inh 2 inactive, Glyco luc inh inactive, Myeloid diff 2 inactive, Vif imaging inactive, Myeloid diff CP1 inactive and GFP autofluor inactive.
`COc1ccc(-n2c(C)nnc2SCC(=O)N2C(C)CCCC2C)cc1` (stereo unspecified) gave RAD54 branch inactive, ABCB6 inh 2 inactive, Glyco luc inh inactive, Myeloid diff 2 active, Vif imaging inactive, Myeloid diff CP1 inactive and GFP autofluor inactive.
For c1ccc(Cc2c(-c3ccccc3)nc3c4ccccc4ccn23)cc1 the results were RAD54 branch inactive, ABCB6 inh 2 inactive, Glyco luc inh inactive, Myeloid diff 2 active, Vif imaging inactive, Myeloid diff CP1 inactive and GFP autofluor inactive.
Clc1cccc(Cl)c1C1Nc2cccc3cccc(c23)N1 was read as RAD54 branch inactive, ABCB6 inh 2 inactive, Glyco luc inh inactive, Myeloid diff 2 active, Vif imaging inactive, Myeloid diff CP1 inactive and GFP autofluor inactive.
COc1cccc(CNC(=O)C2CCN(S(=O)(=O)c3ccc4c(c3)CCC(=O)N4)CC2)c1 was read as RAD54 branch inactive, ABCB6 inh 2 inactive, Glyco luc inh inactive, Myeloid diff 2 inactive and Vif imaging inactive.
`COc1ccc(NC(=O)Nc2ccc3c(c2)C(=O)N([C@H](C)CO)C[C@@H](C)[C@H](CN(C)S(=O)(=O)c2cn(C)cn2)O3)cc1` gave RAD54 branch inactive.
For Cc1ccc(OCC(=O)N2CCCCC2)c(Br)c1 the results were RAD54 branch inactive, ABCB6 inh 2 inactive, Glyco luc inh inactive, Myeloid diff 2 inactive, Vif imaging inactive, Myeloid diff CP1 inactive and GFP autofluor inactive.
For C[C@@H]1CN([C@@H](C)CO)S(=O)(=O)c2ccc(-c3cccc(C#N)c3)cc2O[C@H]1CN(C)C(=O)Nc1cc(F)ccc1F the results were RAD54 branch inactive.
Cc1nc2ccccn2c1C(=O)/C=C/c1ccc(F)cc1 was read as RAD54 branch inactive, ABCB6 inh 2 inactive, Glyco luc inh inactive, Myeloid diff 2 inactive, Vif imaging inactive, Myeloid diff CP1 inactive and GFP autofluor inactive.
For COCc1cn(CC[C@@H]2CC[C@H](NC(=O)Nc3ccc(OC)cc3)[C@H](CO)O2)nn1 the results were RAD54 branch inactive.

Screening data deposited in PubChem by several laboratories.
